Test results as given in PubChem BioAssay (Tox21).
Values joined by “and” are separate entries in the source; they are usually repeats but may differ in a detail not shown here. Equal values may be shown once. Inconclusive results are not listed. Entries that show only a call come without a potency. A number with no mark means an inactive call. Active and inactive are the calls of the source. The call rests on the fitted dose curve; in most records, active means well fitted cell-killing curve with a large enough effect in the repeat runs; inconclusive means weak or mixed curves, or effect the other way; inactive means no such curve, though single readings can be large or run the other way.
Potency means the concentration at half of the fitted maximal effect.

Assay: qHTS assay to identify small molecule agonists of the estrogen receptor alpha (ER-alpha) signaling pathway in the presence of an antagonist - cell viability counter screen (AID 1259386);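 further: cells exposed to compounds for 22 h at 37 °C before the viability read; nearly all actives have a fitted effect of over 30% in size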
Settings: VM7Luc4E2 viability, CellTiter-Fluor fluorescence, 22 h; series mostly up to 92.4 µM
Excerpt: National Center for Advancing Translational Sciences [NCATS]
NIH Chemical Genomics Center [NCGC]
U.S. Environmental Protection Agency [EPA]
National Institutes of Environmental Health Sciences [NIEHS]
National Toxicology Program [NTP]
U.S. Food and Drug Administration [FDA]
Estrogen receptor (ER), a member of nuclear hormone receptor plays an important role in development, metabolic homeostasis and reproduction. Two subtypes of ER, ER-alpha and ER-beta, have similar expression patterns with some uniqueness in both types. Endocrine disrupting chemicals (EDCs) and their interactions with steroid hormone receptors like ER causes disruption of normal endocrine function. Therefore, it is important to understand the effect of environmental chemicals in ER signaling pathway. For identifying ER agonists, VM7Luc4E2 cell line has been used in the current assay.
VM7Luc4E2 cell line (provided by Denison MS, University of California) endogenously expresses full-length ER-alpha and is stably transfected with a plasmid containing four estrogen responsive elements (ERE) upstream of a luciferase reporter gene. This current screening for measuring luciferase reporter gene activity using VM7Luc4E2 cells against Tox21 10K library collection is a confirmation study on agonist mode screening in presence of ER-antagonist (ICI-182,780) at 10.0nM final concentration. The cytotoxicity of the compounds was tested in parallel by measuring the cell viability using CellTiter-Fluor assay system (Promega, Madison, WI) in the same wells.
Tox21 Assay Protocol Summary:
VM7Luc4E2 cells were cultured in phenol red free assay medium containing 10% charcoal stripped FBS for 5 days prior to the assay. The cells were dispensed at 4,000 cells in 4uL of assay medium per well into white wall/solid-bottom 1536-well plates (Corning Life Sciences, Corning, NY) using a Multidrop Combi (Thermo Fisher Scientific Inc., Waltham, MA) dispenser. After the assay plates were incubated at 37C and 5% CO2 for 24hr, 1uL of 10.0nM (final concentration) ICI-182,780 or assay buffer was added using two separate tips of Flying Reagent Dispenser (FRD, Aurora Discovery, San Diego, CA). Then 23nL of compounds dissolved in DMSO at 15 concentrations and positive controls or DMSO only was transferred to the assay plates by a Pintool station (Wako, San Diego, CA). The assay plates were incubated at 37C and 5% CO2 for 22hr. After 21hr incubation at 37C, 1uL/well CellTiter-Fluor reagent (Promega Corporation, Madison, WI) was added to each well using FRD and after 1hr incubation at 37C and 5% CO2, the fluorescence signal was measured on ViewLux plate reader (PerkinElmer, Shelton, CT).
`COc1cc2nc(N3CCN(C(=O)c4ccco4)CC3)nc(N)c2cc1OC` showed an activity change, negative = cytotoxicity of -1.18% [at 19 µM]. In the case of `CC(CO)Oc1ccccc1` (stereo not given), the Potency is reported as “inactive”. In the case of `S=C([S-])NCCNC(=S)[S-].S=C([S-])NCCNC(=S)[S-].[Mn+2].[Zn+2]`, the Potency is reported as “inactive”. With `COc1ccc2c(c1)c(CC(=O)OC/C=C(\C)CC/C=C(\C)CCC=C(C)C)c(C)n2C(=O)c1ccc(Cl)cc1` the Potency was “inactive”. In the case of `C#C[C@]1(O)CC[C@H]2[C@@H]3[C@H](C)CC4=C(CCC(=O)C4)[C@H]3CC[C@@]21C`, the Potency is reported as “inactive”. In the case of `C=CCn1c(=O)n(CC=C)c(=O)n(CC=C)c1=O`, the Potency is reported as “inactive”. In the case of `Clc1sc(Cl)c(Cl)c1Cl`, the Potency is reported as “inactive”. In the case of `O=S(=O)(O)c1ccc(N=Nc2c(O)ccc3ccccc23)cc1`, the Potency is reported as 27.3 µM (active). With `COc1cc(/C=C/c2ccccc2)oc(=O)c1` the Potency was “inactive”. In the case of `CC(C)NC[C@@H](O)COc1ccc(CC(N)=O)cc1`, the Potency is reported as “inactive”. With `CCOC(=O)c1ccc(C2CCC(NC[C@H](O)COc3ccc(O)c(NS(C)(=O)=O)c3)CC2)cc1` (stereo not given in full) the Potency was “inactive”. With `CN(C)c1ccc(C(=C2C=CC(=[N+](C)C)C=C2)c2ccc(N(C)C)cc2)cc1` the Potency was 8.59 µM (active) and 15.4 µM (active) and 5.96 µM (active). In the case of `CC(CCc1ccccc1)NCC(O)c1ccc(O)c(C(N)=O)c1` (stereo not given), the Potency is reported as 27.3 µM (active). In the case of `Fc1ccc(C(c2ccc(F)cc2)N2CCNCC2)cc1`, the Potency is reported as “inactive”. In the case of `CCCCCCCCCCC[C@@H](C[C@@H]1OC(=O)[C@H]1CCCCCC)OC(=O)[C@H](CC(C)C)NC=O`, the Potency is reported as “inactive”. In the case of `CC(=O)Oc1cc2c(s1)CCN(C(C(=O)C1CC1)c1ccccc1F)C2` (stereo not given), the Potency is reported as “inactive”. For `Cc1cc(C(C)(C)C)cc(C)c1CC1=NCCN1`, the Potency was “inactive”. For `C=C(C)C(=O)OCCCCCCCCCC`, the Potency was “inactive”. For `C=C(C)c1cccc(C(=C)C)c1`, the Potency was “inactive”. In the case of `CCCCCCCC`, the Potency is reported as “inactive”. In the case of `O=[N+]([O-])c1ccc(F)c(Cl)c1`, the Potency is reported as “inactive”. In the case of `Cc1ccc(C)cc1`, the Potency is reported as “inactive”. For `CCCCCCOC(=O)C(C)CC` (stereo not given), the Potency was “inactive”. In the case of `COc1cccc(OC)c1C(=O)O`, the Potency is reported as “inactive”. In the case of `CCCCCCCCCCCCCC[N+](C)(C)Cc1ccccc1`, the Potency is reported as “inactive”. For `CCC(COC(=O)CCS)(COC(=O)CCS)COC(=O)CCS`, the Potency was “inactive”. With `CCCCCC/C=C\CCCCCCCC(=O)O` the Potency was “inactive”. For `O=C(O)Cc1ccc2c(c1)C(=O)c1ccccc1CO2`, the Potency was “inactive”. In the case of `CC(=O)CC(=O)Nc1ccc(S(=O)(=O)O)cc1`, the Potency is reported as “inactive”. With `c1ccc(SSc2ccccc2)cc1` the Potency was “inactive”. With `CCCCCCCC/C=C\CCCCCCCCN` the Potency was “inactive”. With `O=C1NC(=O)[C@@H]2CC=CC[C@H]12` the Potency was “inactive”. Molecule `NC[C@H]1O[C@H](O[C@H]2[C@H](O[C@@H]3O[C@H](CO)[C@@H](O)[C@H]3O)C(O)[C@H](N)C[C@@H]2N)[C@H](N)[C@@H](O)[C@@H]1O` (stereo not given in full) has an activity change, negative = cytotoxicity of 3.36% [at 8.39 µM]. For `CCC(CC)C(C)CCOC(C)=O` (stereo not given), the Potency was “inactive”. For `COC(=O)c1ccccc1C`, the Potency was “inactive”. With `[Cl][Pt-2]([Cl])([Cl])[Cl]` the Potency was “inactive”. In the case of `NC(=S)NC(N)=S`, the Potency is reported as “inactive”. For `Cc1cc(C)c(/C=C2\C(=O)Nc3ccccc32)[nH]1`, the Potency was 7.5 µM (active). In the case of `O=C(O)Cc1ccccc1Nc1c(Cl)cccc1Cl`, the Potency is reported as “inactive”. For `O=C1OC2(c3ccc(O)cc3Oc3cc(O)ccc32)c2ccc(N=C=S)cc21`, the Potency was “inactive”.
